Results on 19 molecules are retold here after PubChem BioAssay (NCATS).

Values without a mark were called inactive. Results filed as inconclusive are left out. Activity calls are given as the source filed them. Unless noted, calls come from the whole dose curve; as a rule, active = well fitted curve in the direction sought with a large enough effect; inconclusive = small, poorly fitted or top-dose-only effect, or another doubt; inactive = no such curve, though single readings can be large; an effect the other way counts as inactive or inconclusive.

A short description of test [1]: qHTS to identify inhibitors of the type 1 interferon - major histocompatibility complex class I in skeletal muscle: primary screen against the NCATS Pharmaceutical Collection (AID 1347407).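 Note: luminescence of HiBiT knocked into endogenous HLA-B as interferon-induced MHC class I level; % is set by controls: 0 for no effect and ±100 for the full control effect.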 The gist of the method:
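Compounds […] were added to CRISPR-engineered HLA-B-HiBiT C25cl48 human myoblasts with 4.0 ng/ml IFN-beta. After 24 hrs at 37 C, cells were lysed and HiBiT luminescence measured.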

Test [2] concerns the target Protein phosphatase 1D (Homo sapiens) (UniProt O15297). The test is described as follows: Rhodamine-PBP qHTS Assay for Modulators of WT P53-Induced Phosphatase 1 (WIP1) (AID 1347425). Note: % of control where 0% means no effect. Put shortly:
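5 nM WIP1 + 10 uM Rh-PBP, 50 mM Tris pH 7.5, 30 mM MgCl2, 1 mM TCEP, 0.1 mM EGTA, BSA; cpds pinned, 1 hr RT; + 10 uM phosphopeptide; fluorescence 1-min reads x 11 min; delta = f1 - f0.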

Test [3] in a line: Primary qHTS for inhibitors of La Crosse Virus (LACV) - induced cell death in SH-SY5Y cells (AID 1508616).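 Note: top concentration of the series differs between compounds; 0% = infected DMSO wells and 100% = uninfected DMSO wells; higher means more rescue of cells from virus-induced death.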 The gist of the method:
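Protection against LACV-induced cell death is scored in SH-SY5Y cells exposed to compounds and virus (0.01 MOI) for 6 days. Data normalized to virus-infected DMSO wells and virus-free DMSO wells.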
Background: Quantitative high-throughput screening tests each substance at several concentrations.

Test [4] concerns the target Calcium and integrin-binding protein 1 (Homo sapiens) (UniProt Q99828). The test is described as follows: Primary qHTS for Identification of Calcium Integrin Binding Protein 1 (CIB1) Competitor (AID 1508620).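 Note: GST tagged CIB1 binding a fluorescein labelled alphaIIb integrin peptide tracer; top concentration of the series differs between compounds; % is set by controls: 0 for no effect and ±100 for the full control effect.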 The gist of the method:
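Fluorescence polarization competition: CIB1-GST (1 uM final) preincubated with compound 15 min at room temperature, then FITC-labeled alphaIIb peptide (100 nM final) added for another 15 min. Polarization read at Ex 480/Em 540.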

Test [5] in a line: Primary qHTS for small molecule stabilizers of the endoplasmic reticulum resident proteome: Secreted ER Calcium Modulated Protein (SERCaMP) assay (AID 1508630). Note: % is set by controls: 0 for no effect and ±100 for the full control effect. The gist of the method:
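GLuc-SERCaMP-expressing SH-SY5Y cells, pretreated 16 h with compound, are challenged with thapsigargin to empty ER calcium stores; after 4 h, coelenterazine is added directly to the medium and luminescence is imaged.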

Test [6] addresses Protein phosphatase 1D (Homo sapiens) (UniProt O15297). Kind of test: RapidFire Mass Spectrometry qHTS Assay for Modulators of WT P53-Induced Phosphatase 1 (WIP1) (AID 1347424).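 Note: amount of dephosphorylated VEPPL-S-QETFS peptide product formed by WIP1; series mostly up to about 63 µM; plate controls were DMSO wells for no effect and GSK830371 inhibitor control at 10 µM for full effect.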 The gist of the method: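 WIP1 (10 nM final) was preincubated 1 h at room temperature with compounds in Tris-HCl pH 7.5, 30 mM MgCl2, TCEP, EGTA, BSA; 2 uM VEPPL-pS-QETFS phosphopeptide was added for 5 min, quenched with formic acid, and dephosphorylated product quantified by RapidFire MS.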

Test [7] is described as follows: A High-Content qHTS Against Drug Library for the Identification of Small Molecules that Inhibit DYT1 Early Onset Primary Dystonia-Associated Cell Pathology (AID 1645839; calls by dose curve; note: potency is the fitted concentration of half-maximal effect; for % pathology change, negative = correction: series mostly up to about 46 µM). The gist of the method: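 Readout: %pathology, the punctate EGFP-TorsinA distribution from imaging, as the primary channel and cell count as the toxicity counterscreen. HEK293 Flp-In cells expressing delE TorsinA were induced with tetracycline and treated with compound for 48 h.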

The nature of test [8]: qHTS for inhibitors of adenylyl cyclases using a fission yeast platform: a pilot screen against the NCATS LOPAC library (AID 1347410).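 Note: plate controls were DMSO vehicle for no effect and DPI positive control for full effect.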 Put shortly: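 GFP from fbp1-GFP reporter, read by Acumen laser cytometry, indicates AC inhibition in fission yeast expressing AC9, GNAS and PDE4D2. Cells grown 18 h in the dark at 30C with compounds, final up to 57 uM.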
In test [9] the target is Calcium and integrin-binding protein 1 (Homo sapiens) (UniProt Q99828). The test is described as follows: Validation qHTS for Identification of Calcium Integrin Binding protein 1 (CIB1) Competitor (AID 1508618). Note: % is set by controls: 0 for no effect and ±100 for the full control effect. Put shortly: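 Displacement of FITC-alphaIIb peptide (100 nM) from CIB1-GST (1 uM) is monitored by polarization in quantitative HTS format; buffer carries 5 mM CaCl2 and 125 mM NaCl at pH 7.4, incubations are at room temperature.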
Chain of Calcium and integrin-binding protein 1 (Homo sapiens) (Q99828 whole entry, looked up): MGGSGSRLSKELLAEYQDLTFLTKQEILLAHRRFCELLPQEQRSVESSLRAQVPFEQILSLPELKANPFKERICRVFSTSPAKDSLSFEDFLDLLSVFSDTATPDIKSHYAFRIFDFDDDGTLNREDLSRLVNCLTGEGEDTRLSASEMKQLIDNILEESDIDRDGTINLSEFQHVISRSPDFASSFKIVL

Test [10] can be described thus: Confirmatory qHTS for small molecule stabilizers of the endoplasmic reticulum resident proteome: Secreted ER Calcium Modulated Protein (SERCaMP) assay (AID 1508628). Note: nearly all actives have a fitted effect of over 40% in size. Note: potency is the fitted concentration of half-maximal effect. Put shortly:
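SH-SY5Y cells stably expressing GLuc-SERCaMP, treated 16 h with compound (primary 1.53, 7.67, 38.3 uM; confirmation 11 concentrations, up to 76.6 uM), then 100 nM thapsigargin for 4 h. Secreted Gaussia luciferase in medium read by coelenterazine luminescence.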

Test [11] is described as follows: Cell Viability qHTS for small molecule stabilizers of the endoplasmic reticulum resident proteome (AID 1508629). Particulars: cell viability counter-screen, 100 nM thapsigargin for final 4 h.
Test [12] in a line: qHTS to identify inhibitors of the type 1 interferon - major histocompatibility complex class I in skeletal muscle: primary screen against the NCATS Mechanism Interrogation Plate v5.0 (MIPE) Libary (AID 1347411).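 Note: plate controls were vehicle for no effect and reference inhibitor for full effect; nearly all actives have a fitted effect of over 65% in size.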 The gist of the method: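 Luminescence from HiBiT-tagged endogenous HLA-B*08:01 served as the MHC class I read-out. CRISPR-engineered C25cl48 human myoblasts received 4.0 ng/ml IFN-beta plus compound for 24 hrs, with an 11-point, 1:3 series topping at 46 uM final.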

Test [13] has as its target Single-stranded DNA cytosine deaminase (Homo sapiens) (UniProt Q9GZX7). Kind of test: Validation qHTS assay for inhibitors of Activation Induced Cytidine Deaminase (AID): AID signal (AID 1347429). Note: % is set by controls: 0 for no effect and ±100 for the full control effect. The gist of the method:
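Fluorescence at 540 nm excitation and 590 nm emission reports ssDNA cytosine deamination by AID, with UDG in the same well. Compound-treated reactions ran 4 hr at room temperature with DJC20/DJC23 substrate, followed by 30 min NaOH treatment.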

Test [14] can be described thus: Counterscreen qHTS for small molecule stabilizers of the endoplasmic reticulum resident proteome: GLuc-NoTag assay (AID 1508627).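 For activity change, negative = inhibition: SH-SY5Y cells given compound then 100 nM thapsigargin to empty ER calcium; series mostly up to about 76 µM; 0% = thapsigargin alone and -100% = DMSO vehicle control.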 Note: potency is the fitted concentration of half-maximal effect. Put shortly: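 SH-SY5Y cells stably expressing constitutively secreted GLuc (no SERCaMP tag) were pre-incubated 5 h, treated with compound for 19 h, then 100 nM thapsigargin for 4 h at 37C; medium GLuc read by coelenterazine luminescence.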
(In general: The purpose of a counterscreen is to sort out artefacts and off-target activity.)

Chain of Single-stranded DNA cytosine deaminase (Homo sapiens) (Q9GZX7 whole entry, looked up): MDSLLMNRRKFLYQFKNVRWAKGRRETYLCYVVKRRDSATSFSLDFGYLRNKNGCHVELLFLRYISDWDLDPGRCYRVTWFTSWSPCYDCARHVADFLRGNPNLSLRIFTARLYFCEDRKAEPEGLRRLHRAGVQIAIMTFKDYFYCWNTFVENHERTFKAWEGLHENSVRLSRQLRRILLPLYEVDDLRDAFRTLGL
Chain of Protein phosphatase 1D (Homo sapiens) (O15297 whole entry, looked up): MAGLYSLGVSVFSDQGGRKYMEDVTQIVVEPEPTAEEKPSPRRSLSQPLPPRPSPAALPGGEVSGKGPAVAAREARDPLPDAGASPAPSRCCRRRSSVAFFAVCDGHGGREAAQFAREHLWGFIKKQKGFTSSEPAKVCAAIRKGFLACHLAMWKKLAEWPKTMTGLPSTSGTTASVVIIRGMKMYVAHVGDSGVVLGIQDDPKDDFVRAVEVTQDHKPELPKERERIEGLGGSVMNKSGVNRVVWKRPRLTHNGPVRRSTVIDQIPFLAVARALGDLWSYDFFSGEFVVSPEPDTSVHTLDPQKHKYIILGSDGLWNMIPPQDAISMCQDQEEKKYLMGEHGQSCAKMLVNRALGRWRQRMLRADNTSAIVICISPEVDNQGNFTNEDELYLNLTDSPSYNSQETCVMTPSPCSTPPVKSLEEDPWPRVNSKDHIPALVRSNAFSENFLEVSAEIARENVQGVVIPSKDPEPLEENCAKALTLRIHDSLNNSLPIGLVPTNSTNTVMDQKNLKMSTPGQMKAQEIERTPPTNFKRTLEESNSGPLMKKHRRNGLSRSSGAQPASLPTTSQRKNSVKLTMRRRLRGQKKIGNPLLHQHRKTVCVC

Regarding `CCCc1c(OCCCCc2nn[nH]n2)ccc(C(C)=O)c1O`, the Potency result in test [1] and in test [5] was “inactive” in each case. For the same molecule, the result in [2], in test [3] and in [4] was inactive.
Regarding `CCCCCCCCCCCCOS(=O)(=O)O`, the Potency result in test [1] and in test [7] was “inactive” throughout. Besides, the result in test [6] and in test [3] was inactive.
For the molecule `COc1ccc(S(=O)(=O)Nc2nnc(CC(C)C)s2)cc1`, the molecule was called inactive in test [6], in test [2], in [3] and in test [4]. In addition, in test [5], the Potency result is “inactive”.
Take `Cc1c(O)cccc1C(=O)N[C@@H](CSc1ccccc1)[C@H](O)CN1C[C@H]2CCCC[C@H]2C[C@H]1C(=O)NC(C)(C)C`: the molecule was classed as inactive in test [8], in test [6], in [2], in test [3], in test [9] and in test [4]. Further, the Potency in test [10] is 11.2 µM (active). Besides, the max response in test [11] is 7.19%.
For the molecule `OC[C@H]1O[C@@H](O[C@@H]2[C@@H](CO)O[C@](O)(CO)[C@H]2O)[C@H](O)[C@@H](O)[C@H]1O`, the Potency entry in [12], in [5] and in [7] was “inactive” each time. The molecule was called inactive in [6], in [2] and in test [4].
Turning to `CSc1ccc2c(c1)N(CCC1CCCCN1C)c1ccccc1S2` (stereo not given), the result in test [8], in test [6], in test [2], in test [9] and in [4] was inactive. The Potency entry in [13] was “inactive”. In [14], the Potency is 50.1 µM (active).
Take `CC(C)(C)c1onc(OCP(=O)(O)O)c1CC(N)C(=O)O` (stereo not given): the outcome in test [8] and in test [9] was inactive. The Potency entry in test [13] and in test [5] was “inactive” each time.
Turning to `CN1CCC[C@@H]1Cc1c[nH]c2ccc(CCS(=O)(=O)c3ccccc3)cc12`, the outcome in test [8], in [6], in test [2], in test [3], in test [9] and in test [4] was inactive. In [7], the Potency entry was “inactive”.
Take `CNCCCC1c2ccccc2C=Cc2ccccc21`: the molecule was called inactive in [8], in test [6], in test [2], in test [3], in [9] and in test [4]. Also, the Potency result in test [13] and in test [10] was “inactive” in each case.
For the molecule `CN(C)CCCN1c2ccccc2CCc2ccccc21`, the result in test [8], in test [6] and in test [2] was inactive. Also, the Potency entry in [14] is “inactive”.
Take `Cc1ncc(COP(=O)(O)O)c(C=O)c1O`: the Potency entry in [1] and in test [7] was “inactive” each time. Further, the result in [6] and in [4] was inactive.
`N=c1c[n+](N2CCOCC2)[n-]o1`: the result in [8], in test [3] and in test [9] was inactive. Also, the Potency entry in [13] and in test [5] was “inactive” in each case.
As to `O=c1[nH]cnc2c1ncn2[C@@H]1O[C@H](CO)[C@@H](O)[C@H]1O`, the Potency entry in test [1] and in test [5] was “inactive” in each case. For the same molecule, the call in [6] and in [4] was inactive.
Consider `CC(C)NC[C@H](O)c1ccc(O)c(O)c1`, for which the result in test [8], in [3] and in test [9] was inactive. Besides, the Potency result in test [13] and in test [5] was “inactive” throughout.
As to `COCCOC(=O)C1=C(C)NC(C)=C(C(=O)OC/C=C/c2ccccc2)C1c1cccc([N+](=O)[O-])c1` (stereo not given), the call in [8], in test [6], in test [2], in [3], in [9] and in test [4] was inactive. For the same molecule, the Potency entry in test [13] and in test [5] was “inactive” in each case. The Potency in test [7] was 11.2 µM (active).
As to `COc1cc(C)c(Cc2cnc(N)nc2N)cc1OC`, the result in [6], in test [2], in test [3] and in test [4] was inactive. For the same molecule, the Potency result in test [14] and in test [7] was “inactive” in each case. In addition, the max response in test [11] was 8.8%.
Take `C[C@](N)(Cc1ccc(O)cc1)C(=O)O`: the call in test [8], in [3] and in test [9] was inactive. Moreover, the activity change, negative = inhibition in [6] is 3.41% [at 6.17 µM]; in test [4], 5.16% [at 12.4 µM]. In addition, the Potency entry in test [13] and in [5] was “inactive” throughout. Moreover, the % pathology change, negative = correction in [7] was 14.7% [at 4.63 µM].
`[Cl][In]([Cl])[Cl]`: the Potency result in test [1] and in [7] was “inactive” throughout. For the same molecule, the result in [4] was inactive.
Turning to `CCCCN(CCCC)CC(O)c1cc(Cl)cc2c1-c1ccc(Cl)cc1/C2=C/c1ccc(Cl)cc1` (stereo not given), the molecule was called inactive in test [8], in [6], in [2], in [3], in test [9] and in test [4]. The Potency entry in test [12] was “inactive”.
